# Hits are enriched below; roughly 2.7% of the tested compounds scored in any of these assays.
# MsrA act: activators of bovine methionine sulfoxide reductase A | purified bovine MsrA, absorbance read-out | activation, % at 10.6 µM | hit rate 0.3% among 360,000; in the data active = activation above about 7.5%;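 also: 0% = vehicle and 100% = reference activator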
# rCAG binder: molecules binding r(CAG) RNA repeats | r(CAG) RNA repeat, TO-PRO-1 dye displacement fluorescence | inhibition, % at 3 µM | hit rate 1.3% among 370,000 | AID 651821;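 active = inhibition above the plate cutoff, the mean of all test compounds on that plate plus 3 SD, cut at about 35% in these data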;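 also: 0% = DMSO alone and 100% = 100 µM mitoxantrone as full dye displacement; higher means more dye released from RNA so lower well fluorescence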
# MsrA inh: bovine MsrA inhibition; purified bovine MsrA, absorbance read-out; inhibition, % at 15.5 µM; hit rate 0.75% among 360,000; AID 651718; in the data active = inhibition above about 4.5%;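 also: 0% = vehicle wells with enzyme and 100% = reference inhibitor wells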
# NadD inh: blocks S. aureus nicotinate mononucleotide adenylyltransferase; purified NadD enzyme, colorimetric absorbance read-out; inhibition, % at 20 µM; hit rate 0.78% among 360,000; in the data active = inhibition above about 26%
# rCAG bind conf: r(CAG) RNA repeat binding, confirmation; shares compounds with rCAG binder; TO-PRO-1 dye displacement fluorescence; inhibition, % at 3 µM; hit rate 70% among 4,300; AID 652065;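 active = inhibition above a per-plate cutoff, the mean inhibition of sample wells plus 3 SD, cut at about 35% in these data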;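 also: loss of TO-PRO-1 fluorescence as compound displaces dye from 1x1 AA loop RNA; 0% = DMSO only wells and 100% = 100 µM mitoxantrone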
# dCAG dye counter: disrupts DNA CAG TO-PRO-1 complex, flagging rCAG hits. shares compounds with rCAG binder. d(CAG) DNA oligo TO-PRO-1 dye displacement, fluorescence. hit rate 94% among 4,300. inhibition, % at 3 µM;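 active = inhibition above its plate's cutoff, the mean test-well inhibition plus 3 SD, cut at about 4.8% in these data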;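 also: 0% = DNA dye mix with DMSO and 100% = 100 µM mitoxantrone; hits displace the dye from DNA and so lower well fluorescence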
# dCAG dye DR: disrupts DNA CAG TO-PRO-1 complex in dose response; DNA CAG/GTC duplex TO-PRO-1 dye displacement fluorescence; AID 686960; IC50, µM; shares compounds with rCAG binder; hit rate 20% among 250; in the data active = IC50 below about 10 µM
# * hit, by the source's call; i = inactive; nt = not tested or not shown.
SMILES,MsrA act,rCAG binder,MsrA inh,NadD inh,rCAG bind conf,dCAG dye counter,others
C[C@H](O)[C@@H]1CN2CCc3ccc(N4CCOCC4)cc3[C@@H]2C[C@@H]1N(C)C(=O)c1ccccc1F,nt,3,nt,nt,nt,nt,
NS(=O)(=O)c1ccc(N/N=C/c2ccc3c(c2)OCO3)c([N+](=O)[O-])c1,-2,4,0,4,nt,nt,
CN(C)S(=O)(=O)c1cccc(NC(=O)c2ccccc2SCC(=O)N2CCCC2)c1,-2,2,-1,2,nt,nt,
COc1ccc(-c2coc3c(C(=O)Nc4cccc(NS(C)(=O)=O)c4)cccc23)c(C)c1,-6,14,2,-3,nt,nt,
CC1=CN2C(=N)/C(=C/c3ccc([N+](=O)[O-])o3)C(=O)N=C2S1,-5,53*,1,7,30,15*,
O=C(OC1CCOC1=O)C1CCN(S(=O)(=O)c2ccccc2)CC1 (stereo unspecified),-2,2,0,3,nt,nt,
O=C(O)/C(=C\c1ccccc1Cl)c1ccc(S(=O)(=O)N2CCCCC2)s1,0,51*,1,8,34,9.4*,
CCNC(=S)NNC(=O)c1cc(-c2cccc(C)c2)nc2ccccc12,-2,43*,2,3,40*,12*,
COc1ccc(Cn2cc(CN3CC=CS3(=O)=O)nn2)cc1,nt,2,nt,nt,nt,nt,
C[C@H]1CN([C@@H](C)CO)C(=O)CCCn2nncc2CO[C@@H]1CN(C)C(=O)c1ccccc1,-6,-1,1,-5,nt,nt,
CC(=O)c1c(O)c(C)c(O)c2c1OC1=CC(=O)C(C(C)=O)C(=O)[C@@]12C (stereo partly specified),-10,42*,2,-6,14,3,
Cc1cc(C(C)(C)C)cc(S(=O)(=O)Nc2ccc(O)c(C(=O)O)c2)c1C,-2,57*,0,-3,23,5.3*,
O=C(O)c1c2c(nc3ccc(S(=O)(=O)N4CCC(C(=O)NCc5ccc(Cl)cc5)CC4)cc13)CCCC2,-1,42*,1,14,40*,13*,
CC(C)NC(=S)N/N=C1\CCCc2ccccc21,-2,-6,1,-1,nt,nt,
CCOc1ccc(-n2c(SCC(=O)Nc3ccc(S(=O)(=O)Nc4cc(C)nc(C)n4)cc3)nnc2-c2cccc(C)c2)cc1,nt,47*,nt,nt,47*,16*,
CC1(C(=O)NS(=O)(=O)c2ccc(C#N)cc2)CCN1C(=O)c1ccccc1CCc1ccccc1 (stereo unspecified),-1,48*,0,-2,45*,11*,
O=C(O)c1ccc(Nc2nc3ccccc3nc2NS(=O)(=O)c2ccc(F)cc2)cc1,-4,41*,2,6,53*,21*,
C[C@H](O)[C@@]1(O)CC[C@H]2[C@@H]3CC[C@@H]4C[C@H](O)CC[C@]4(C)[C@H]3CC[C@@]21C,-1,-5,0,-2,nt,nt,
Cc1cccnc1Nc1nc(-c2ccc(O)c(O)c2)cs1,2,38*,-1,2,54*,19*,
S=c1[nH]nc(COc2ccccc2)n1/N=C/c1cccc(Br)c1,1,42*,0,4,44*,14*,
O=C(O)c1cc(S(=O)(=O)N(Cc2ccccc2)c2ccc(Cl)cc2)ccc1Cl,1,54*,-1,-5,43*,9.8*,
CN(C(=O)CSc1nc(-c2ccc(C(C)(C)C)cc2)c(C#N)c(=O)[nH]1)C1CCCCC1,-3,70*,0,19,84*,50*,
COc1ccc(N(CC(=O)NCCC2=CCCCC2)S(=O)(=O)c2ccccc2)c(OC)c1,-3,1,0,-4,nt,nt,
CCOC(=O)C1Nc2ccc(C(=O)O)cc2C2C=CCC12 (stereo unspecified),4,61*,-1,5,23,5.4*,
O=C(Nc1ccc(S(=O)(=O)Nc2nccs2)cc1)c1ccc(F)cc1,-1,8,-1,1,nt,nt,
SMILES,MsrA act,rCAG binder,MsrA inh,NadD inh,rCAG bind conf,dCAG dye counter,others
CCN(CC)C(=O)CSc1nc2c(sc(=S)n2-c2ccccc2)c(=O)n1-c1ccccc1OC,-4,-1,3,0,nt,nt,
Cc1ccc(S(=O)(=O)N2CCOCC2)cc1C(=O)NC(=S)N1CC(C)OC(C)C1 (stereo unspecified),-4,3,1,-3,nt,nt,
COc1ccc(CCNC(=O)c2csc3c2CCCC3)cc1OC,-1,-3,2,-2,nt,nt,
Cc1ccc([N+](=O)[O-])cc1-c1[nH]c(-c2ccc(O)c(O)c2)nc1-c1ccccc1,-11,35*,0,31*,37*,19*,
O=S(=O)(Nc1ccc(S(=O)(=O)N2CCCCC2)cc1)c1ccc(Br)s1,-3,60*,-1,-3,60*,16*,
O=C(NCc1cccc(C(F)(F)F)c1)c1ccc2nc([C@H]3C[C@H](O)[C@@H](CO)O3)[nH]c2c1,2,1,0,5,nt,nt,
Cc1oc2c(C)c3oc(=O)c(CCC(=O)N4CCC(C(=O)NCCC(=O)O)(c5ccccc5)CC4)c(C)c3cc2c1C,-4,35*,3,1,58*,16*,
COc1ccc(-n2c(SCC(=O)NCC3CCCO3)nc3ccccc3c2=O)cc1Cl (stereo unspecified),6,3,2,-6,nt,nt,
O=C(C1CCN(S(=O)(=O)N2CCOCC2)CC1)N1CCOCC1,-3,-1,0,-1,nt,nt,
COc1ccccc1-c1cnc(C(O)c2ccc(CN3CCCC3)cc2)[nH]1 (stereo unspecified),1,4,0,2,nt,nt,
Cc1ccc(S(=O)(=O)N2[C@@H](c3cccc(Cl)c3)C(C(=O)O)=CC[C@H]2c2cccs2)cc1,1,58*,-1,3,50*,15*,
CC1(C(=O)NS(=O)(=O)c2ccc(C#N)cc2)CCN1C(=O)c1cccc2ccccc12 (stereo unspecified),-1,11,0,-3,nt,nt,
COC(=O)c1ccccc1NC(=S)NC(C)=O,-1,0,0,1,nt,nt,
Cc1cccc(NC(=S)NNC(=O)c2cc3c(s2)CCC(C)C3)c1C (stereo unspecified),-9,37*,-1,2,35*,12*,
CCCCCCSc1nc(O)c(C2OC(=O)c3c2ccc(OC)c3OC)c(=O)n1CC (stereo unspecified),-3,39*,0,-5,36*,8.3*,
COc1cc(/C=C2\SC(=O)NC2=O)ccc1Oc1ccc([N+](=O)[O-])cc1[N+](=O)[O-],-1,52*,1,5,72*,33*,dCAG dye DR=i
CC#CCN(Cc1ccco1)C(=O)c1ccc(OC2CCN(Cc3ccccn3)CC2)cc1,-1,-8,-1,6,nt,nt,
O=C(O)c1cccc2c1C(=O)c1ccc(-c3ccc(F)cc3F)cc1S2(=O)=O,-11,22,2,-4,nt,nt,
O=C(O)Cc1ccc(NC(=O)c2ccc3c(c2)C(=O)N(Cc2ccco2)C3=O)cc1,-4,19,1,-13,nt,nt,
CCOc1c(CNCCCSc2nc(C)cc(C)n2)cccc1OC,-2,1,1,-5,nt,nt,
